From PubChem
Compounds with a hit are over-represented: about 21% of the library has one in this group of screens.
Pf growth 48h: Primary qHTS for delayed death inhibitors of the malarial parasite plastid, 48 hour incubation | P. falciparum luciferase growth in erythrocytes, 48 h | Potency, µM (top dose mostly 28.7 µM), usual class: inhibitors | 310,000 tested, 5.9% active
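Luminescence readout; reporter = integrated firefly luciferase in P. falciparum. RBC culture at 2% hematocrit, 0.1% parasitemia final, 37 C/5% CO2; decreased signal taken as growth inhibition.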
Shiga inhibitor: A qHTS for Small Molecule Inhibitors of Shiga Toxin | Vero cells, Shiga toxin protein synthesis inhibition reporter | inhibition, % at 38.7 µM | 290,000 tested, 9.2% active; in the data active means inhibition mostly above about 28%, no sharp cut-off; inactive means mostly below about 43%
Cycloheximide cs: Cycloheximide Counterscreen for Small Molecule Inhibitors of Shiga Toxin. cell reporter, cycloheximide protein synthesis inhibition counterscreen. max response, %. 300,000 tested, 12% active. AID 2314, 2010; in the data active means max response mostly above about 13%, no sharp cut-off; inactive means mostly below about 14%; further: read at 38.3 µM for the half of the compounds with a filed dose
Pf growth 96h: Primary qHTS for delayed death inhibitors of the malarial parasite plastid, 96 hour incubation. P. falciparum luciferase reporter growth, 96 h. Potency, µM (highest dose often 28.7 µM), hits mostly inhibitors. 320,000 tested, 6.9% active
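Delayed-death screen, second-generation endpoint: infected erythrocytes, 2% hematocrit, 0.05% parasitemia final; 96 hours at 37 C, 5% CO2; luciferase detection reagent; luminescence decrease equals reduced growth.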
Hits are given with their value. Unless noted, the call rests on the fitted dose curve; in most records, active means well fitted inhibition curve with a large enough effect; inconclusive means small, poorly fitted or top-dose-only effect, or another doubt; inactive means no such curve, though single readings can be large or run the other way.

Screening Cc1cccc(NC(=S)NCc2cccs2)c1C returned Pf growth 48h inactive, Shiga inhibitor inactive, Cycloheximide cs 22.1 and Pf growth 96h inactive.
`CCOC(=O)c1c(C(=O)OCC)c(C)n(CCc2ccc(OC)c(OC)c2)c1C` gave Pf growth 48h inconclusive, Shiga inhibitor inactive, Cycloheximide cs inactive and Pf growth 96h 9.3µM.
For COc1ccc(C(=O)C(CCCCC(CN(C)C)C(=O)c2ccc(OC)cc2)CN(C)C)cc1 (stereo not drawn) the results were Pf growth 48h 10µM, Shiga inhibitor inactive, Cycloheximide cs inactive and Pf growth 96h 9.3µM.
CC(C)Cn1c(SCc2nc3ccccc3c(=O)[nH]2)nc2ccccc2c1=O was read as Pf growth 48h 7.4µM, Shiga inhibitor inactive, Cycloheximide cs inactive and Pf growth 96h inactive.
For O=C(Nc1cccc(Cl)c1)Nc1nc(-c2ccc(Cl)cc2)cs1 the results were Pf growth 48h inconclusive, Shiga inhibitor inactive, Cycloheximide cs inactive and Pf growth 96h inactive.
O=C(NCc1ccc(F)cc1)c1ccc(CS(=O)Cc2ccccc2Cl)o1 (stereo not drawn) was read as Pf growth 48h inactive, Shiga inhibitor inactive, Cycloheximide cs inactive and Pf growth 96h inactive.
Cc1nc(SCc2cccc(Oc3ccccc3)c2)n[nH]1 was read as Pf growth 48h inactive, Shiga inhibitor inactive, Cycloheximide cs 46 and Pf growth 96h inconclusive.
`COc1cccc(C2CC(c3cccc(NS(C)(=O)=O)c3)=NN2C(=O)c2ccccc2)c1OC` (stereo not drawn) gave Pf growth 48h 1.9µM, Shiga inhibitor inactive, Cycloheximide cs inactive and Pf growth 96h inconclusive.
For Cc1csc2nc(O)c(C(=O)NC3CCCCC3C)c(=O)n12 (stereo not drawn) the results were Pf growth 48h 7.38µM and Pf growth 96h inconclusive.
Screening N#Cc1c(SCC(=O)Nc2ccccc2)nsc1SCC(=O)Nc1ccccc1 returned Pf growth 48h inactive, Shiga inhibitor inactive, Cycloheximide cs inactive and Pf growth 96h inactive.
`CCn1c(=O)cc(SCC(=O)NCc2cccnc2)c2ccccc21` gave Pf growth 48h inactive, Shiga inhibitor inactive, Cycloheximide cs inactive and Pf growth 96h 9.3µM.
`COCCNC(=O)/C(=C/c1ccccc1Cl)c1ccccc1` gave Pf growth 48h inactive, Shiga inhibitor inactive, Cycloheximide cs inactive and Pf growth 96h inactive.
Cc1cccc(NC(=O)c2nc[nH]c2C(=O)NCC(=O)OC(C)(C)C)c1 was read as Pf growth 48h inactive, Shiga inhibitor inactive, Cycloheximide cs inactive and Pf growth 96h inactive.
For Cc1ccc(CN(C)c2nc(-c3cccnc3)nc3ccccc23)o1 the results were Pf growth 48h inconclusive, Shiga inhibitor inactive, Cycloheximide cs inactive and Pf growth 96h 12µM.
Screening CCCCOc1cccc(-c2cc(C(=O)NNC(=S)NCC)c3ccccc3n2)c1 returned Shiga inhibitor inactive, Cycloheximide cs 28 and Pf growth 96h 12µM.
Screening CC(=O)Oc1ccc(/C=C2/Oc3ccccc3C2=O)cc1 returned Pf growth 48h inactive, Shiga inhibitor 49, Cycloheximide cs 32 and Pf growth 96h inactive.
Screening Cc1ccccc1N=C(NOCc1ccccc1)c1nonc1N returned Pf growth 48h inconclusive, Shiga inhibitor inactive, Cycloheximide cs inactive and Pf growth 96h inconclusive.
O=C(Nc1ccccc1O)/C(=C\c1ccccc1)NC(=O)c1ccccc1 was read as Pf growth 48h inactive, Shiga inhibitor inactive, Cycloheximide cs inactive and Pf growth 96h inactive.
For O=C(COc1cccc(NC(=O)c2cccs2)c1)c1ccc(F)cc1 the results were Pf growth 48h inactive, Shiga inhibitor active, Cycloheximide cs inactive and Pf growth 96h inconclusive.
Screening CC(=O)c1ccc(-c2cc([C@H]3[C@H]4C=CC[C@@H](C)[C@@H]4C(=O)N3Cc3ccccc3)ccc2F)cc1 returned Pf growth 48h 12µM, Shiga inhibitor inactive, Cycloheximide cs inactive and Pf growth 96h inconclusive.
`O=C(N/N=C/c1cccc([N+](=O)[O-])c1O)c1cccs1` gave Pf growth 48h inconclusive, Shiga inhibitor active, Cycloheximide cs 38 and Pf growth 96h inactive.
For COc1cccc(-c2cc(C(F)(F)F)n3ncc(C(=O)O)c3n2)c1 the results were Pf growth 48h inactive, Shiga inhibitor inactive, Cycloheximide cs inactive and Pf growth 96h inactive.
CCOc1ccc(C(NC(C)=O)c2ccc(OC)c(OC)c2)cc1 (stereo not drawn) was read as Pf growth 48h inactive, Shiga inhibitor inactive, Cycloheximide cs inactive and Pf growth 96h 1.5µM.
For Cc1cccc(OCC(=O)O/N=C(\N)c2ccccn2)c1C the results were Pf growth 48h inactive, Shiga inhibitor 64.8, Cycloheximide cs 28.1 and Pf growth 96h inactive.
For O=C(Nc1ccc(C(=O)N2CCC(O)(c3ccc(Cl)c(C(F)(F)F)c3)CC2)cc1)c1ccc(Br)o1 the results were Pf growth 48h inconclusive and Pf growth 96h 13µM.
`CO[C@H]1C[C@@H]2CC[C@@H](C)[C@@](O)(O2)C(=O)C(=O)N2CCCC[C@H]2C(=O)O[C@H]([C@H](C)C[C@@H]2CC[C@@H](OC(=O)C(C)(CO)CO)[C@H](OC)C2)CC(=O)[C@H](C)/C=C(\C)[C@@H](O)[C@@H](OC)C(=O)[C@H](C)C[C@H](C)/C=C/C=C/C=C/1C` gave Pf growth 48h inactive and Pf growth 96h inactive.
Screening Cc1ccc(S(=O)(=O)NCCNC(=O)c2ccc(C)nc2)cc1 returned Pf growth 48h inactive, Shiga inhibitor inactive, Cycloheximide cs inactive and Pf growth 96h inactive.
Screening O=C(Nc1nnc(Cc2ccccc2)s1)C1CCC1 returned Pf growth 48h inconclusive, Shiga inhibitor inactive, Cycloheximide cs inactive and Pf growth 96h 1.65µM.
Screening CC1CCCN(c2ncnc3c2cnn3-c2ccccc2)C1 (stereo not drawn) returned Pf growth 48h inactive, Shiga inhibitor inactive, Cycloheximide cs 20 and Pf growth 96h inactive.
Screening O=C(COC(=O)/C=C/c1ccc(Br)o1)NCCCN1CCCC1=O returned Pf growth 48h inactive, Shiga inhibitor inactive, Cycloheximide cs inactive and Pf growth 96h inactive.
C=CCOC(=O)C1=C(C)NC(SCC(=O)Nc2ccc(C)c(Cl)c2)=C(C#N)C1c1ccco1 (stereo not drawn) was read as Pf growth 48h 4.15µM, Shiga inhibitor inactive, Cycloheximide cs inactive and Pf growth 96h inconclusive.
Screening CCOc1cccc(/C=N/NS(=O)(=O)c2ccc(C)c([N+](=O)[O-])c2)c1O returned Pf growth 48h inactive, Shiga inhibitor inactive, Cycloheximide cs inactive and Pf growth 96h inactive.
For COc1ccc(C(=O)C(OC(=O)c2ccccc2)c2ccccc2)cc1 (stereo not drawn) the results were Pf growth 48h inactive, Shiga inhibitor 104, Cycloheximide cs 49 and Pf growth 96h inactive.
Screening O=C(NCC1OCCCN1S(=O)(=O)c1cc(F)ccc1F)C(=O)NC1CCCC1 (stereo not drawn) returned Pf growth 48h inactive, Shiga inhibitor inactive, Cycloheximide cs inactive and Pf growth 96h inactive.
Cc1ccc(S(C)(=O)=N/C=C2\C(=O)c3sccc3N(C)S2(=O)=O)cc1 (stereo not drawn) was read as Pf growth 48h inconclusive, Shiga inhibitor inactive, Cycloheximide cs inactive and Pf growth 96h inconclusive.
CCC/C(=N/NC(=O)c1ccc2c(c1)OCO2)c1cccs1 was read as Pf growth 48h inactive, Shiga inhibitor 89, Cycloheximide cs 96 and Pf growth 96h inconclusive.
`Cc1nc(C(F)(F)F)ccc1C(=O)Nc1ccccc1F` gave Pf growth 48h inactive, Shiga inhibitor inactive, Cycloheximide cs inactive and Pf growth 96h inconclusive.
COc1cc2c(cc1NC(=O)CSCC(=O)O)oc1ccccc12 was read as Pf growth 48h inactive, Shiga inhibitor inactive, Cycloheximide cs inactive and Pf growth 96h inactive.
